Compounds with a hit are over-represented: about 4.1% of the library has one in this group of screens.
ALR inh = blocks human ALR sulfhydryl oxidase activity; P55789; purified ALR, DTT oxidation, H2O2 HRP-luminol luminescence; AID 485317; inhibition, % (concentration not given with the values); 290,000 tested, 3.8% active;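 active means mean replicate inhibition above about 79%, with every replicate also reaching it, limit read from the data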
M18AAP inhibitor = PfM18AAP enzyme inhibition; AID 1822; inhibition, % at 7.35 µM; 290,000 tested, 1.2% active; recombinant PfM18AAP, H-Glu-NHMec fluorogenic cleavage;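 active means inhibition above the campaign mean inhibition over all tested compounds plus 3 SD, cut at about 28% in these data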
PolyA inhibitor = blocks polyadenylation in yeast reporter cells; S. cerevisiae SKY197-pL101 polyadenylation reporter, beta-gal luminescence; efflux-impaired pdr1/pdr3 knockout yeast; score 100 = 6 SD above DMSO; activity score, % at 12 µM; 300,000 tested, 0.02% active; AID 1875;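 active means lowest replicate activity score at least 50, where 100 means six control SD above control mean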;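 further: yeast exposed to compound for 9 h at 30 °C; higher score means more reporter readthrough which indicates perturbed polyadenylation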
IDE cell inh = inhibits human insulin-degrading enzyme in HEK cells; FAbetaB cleavage, fluorescence polarization; inhibition, % at 5.59 µM; 320,000 tested, 0.41% active; AID 434962;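 active means percent inhibition above the average of all tested compounds plus 3 SD, set per screening campaign, cut at about 16% in these data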;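 further: IDE supplied by intact live HEK cells; FP after avidin binding of uncleaved biotin substrate so inhibition keeps polarization high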
Target sequence (P14735 whole entry, looked up): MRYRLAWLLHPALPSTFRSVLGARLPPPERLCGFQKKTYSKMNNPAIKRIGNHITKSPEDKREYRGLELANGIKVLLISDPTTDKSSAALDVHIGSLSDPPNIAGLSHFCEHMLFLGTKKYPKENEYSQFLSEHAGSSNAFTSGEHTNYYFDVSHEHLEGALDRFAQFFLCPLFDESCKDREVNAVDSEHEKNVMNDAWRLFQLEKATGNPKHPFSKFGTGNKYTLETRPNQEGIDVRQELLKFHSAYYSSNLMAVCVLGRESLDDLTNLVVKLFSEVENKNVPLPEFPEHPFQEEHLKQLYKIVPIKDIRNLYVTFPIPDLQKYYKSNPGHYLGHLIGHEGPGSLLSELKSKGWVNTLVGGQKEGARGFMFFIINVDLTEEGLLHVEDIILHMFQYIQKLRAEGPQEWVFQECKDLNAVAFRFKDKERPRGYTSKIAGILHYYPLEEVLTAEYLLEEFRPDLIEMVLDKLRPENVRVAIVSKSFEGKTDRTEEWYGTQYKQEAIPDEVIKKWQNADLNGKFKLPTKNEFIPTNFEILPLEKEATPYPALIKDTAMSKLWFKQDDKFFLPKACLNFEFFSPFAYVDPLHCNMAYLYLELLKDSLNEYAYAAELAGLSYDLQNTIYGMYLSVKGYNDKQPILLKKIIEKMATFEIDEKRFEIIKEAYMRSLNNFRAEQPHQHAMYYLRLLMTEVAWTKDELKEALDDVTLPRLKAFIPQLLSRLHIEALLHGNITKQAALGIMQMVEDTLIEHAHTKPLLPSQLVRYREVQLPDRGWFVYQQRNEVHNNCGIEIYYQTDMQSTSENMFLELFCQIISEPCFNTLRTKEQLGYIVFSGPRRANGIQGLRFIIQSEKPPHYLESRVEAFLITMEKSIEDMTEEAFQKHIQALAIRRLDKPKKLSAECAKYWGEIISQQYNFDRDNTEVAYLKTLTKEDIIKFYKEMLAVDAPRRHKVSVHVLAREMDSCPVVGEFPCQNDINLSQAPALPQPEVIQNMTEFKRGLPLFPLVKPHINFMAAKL
IDE act = IDE (human) activation, cell-based. activation, % at 5.96 µM. HEK cells, FAbeta-B cleavage, fluorescence polarization; 0% vehicle, 100% cell-free pure enzyme wells. AID 493087. 340,000 tested, 0.073% active;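 active means activation above the mean of all tested compounds plus 3 SD, set per screening campaign, cut at about 17% in these data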
CaV13 ICDI inh = Disruptors of the CACNA1D IQ motif to Ca2+-dependent inactivation inhibitor domain association, primary screening, Förster resonance energy transfer in intact living …. HEK cells, CFP/YFP FRET ICDI-IQ, plate reader, 10 min; percent FRET-ratio fall versus neutral wells. inhibition, % at 12.3 µM. 340,000 tested, 0.098% active. AID 743397;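 active means mean replicate inhibition of at least 30% and at least 1% of replicates passing that level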
Hits are given with their value; 0 = inactive; - = no result shown; + = active, no number.

SMILES | ALR inh | M18AAP inhibitor | PolyA inhibitor | IDE cell inh | IDE act | CaV13 ICDI inh
Cc1cccc(CCN(CC(=O)NCc2ccc(F)cc2)C(=O)c2csnn2)c1 | 0 | 0 | 0 | 0 | 0 | 0
COc1cccc(/C=N/Nc2nn3cnnc3c3ccccc23)c1O | 0 | 31 | 0 | 0 | 0 | -
CC1CCN(c2c([N+](=O)[O-])nn(-c3ccc4c(c3)OCCO4)[n+]2[O-])CC1 | 0 | 0 | 0 | 0 | 0 | 0
N#CC(c1ccccc1)c1cnccn1 (stereo unspecified) | 0 | - | 0 | 0 | 0 | 0
O=C(NC(=S)NNC(=O)c1ccccc1O)c1ccc([N+](=O)[O-])cc1 | 0 | 30 | 0 | 0 | 0 | 0
CC(=O)Nc1ccc(SCC(=O)Nc2cc(C)on2)cc1 | 99.2 | 0 | 0 | 0 | 0 | 0
CC(C)c1ccc(NC(=O)Cc2c(C(=O)O)n(C)c3ccccc23)cc1 | 97 | 0 | 0 | 0 | 0 | 0
CC1CCN(CC(=O)N2c3ccccc3CCc3ccccc32)CC1 | 84 | 0 | 0 | 0 | 0 | 0
CN1OC[C@@H]2CN(C(=O)CCc3ccccc3)[C@H](c3cccc(-c4ccccc4)c3)C[C@@H]21 | - | - | - | - | 0 | 0
CCNC(=O)c1sc(=S)n(CC)c1N | 99 | 0 | 0 | 0 | 0 | -
S=C(Nc1ccc(N2CCOCC2)cc1)Nc1ccc2snnc2c1 | 95 | 30 | 0 | 0 | 0 | 0
O=S(=O)(N/N=C1\CC(c2ccccc2)Oc2ccccc21)c1ccccc1 (stereo unspecified) | 95.7 | 0 | 0 | 0 | 0 | -
O=C(O)c1ccccc1C(=O)Nc1ccc(Oc2ccc3ccccc3c2)cc1 | 99 | 0 | 0 | 0 | 0 | 0
Cc1csc(=O)n1CC(=O)OCC(=O)Nc1ccc(Cl)cc1F | 0 | - | 0 | 0 | 0 | 0
O=[N+]([O-])c1ccc([N+](=O)[O-])c(Nc2ccc(N3CCOCC3)cc2)c1 | 98 | 0 | 0 | 0 | 0 | 0
O=C(N[C@H](C(=O)N1CCC[C@H]1C(=O)NC1CCCC1)c1ccccc1)c1ccccc1 | - | - | - | - | - | 0
Cc1[nH]nc2c1C(C1CC=CCC1)C(C#N)=C(N)O2 (stereo unspecified) | - | 0 | - | 0 | 0 | 0
Cc1ccc(O)c(C2=NCCNC(C(F)(F)C(F)F)=C2)c1 | 99 | 0 | 0 | 0 | 0 | 0
Cn1c(=O)[nH]c(=O)c2c1nc(Br)n2C/C=N/NC(=O)c1ccccc1 | 0 | 0 | 0 | 0 | 0 | 0
Cc1nc(N2CCN(C)CC2)c2c(C)c(C(=O)Nc3ccc(C)c(F)c3)sc2n1 | 96 | 0 | 0 | 0 | 0 | 0
O=[S@]1Oc2ccccc2-c2ccccc21 | 0 | - | 0 | 0 | 0 | 0
O=C(CSC1=NCCS1)N1CCN(c2ccc(Cl)cc2)CC1 | 0 | 0 | 0 | 0 | 0 | 0
O=C(OCn1ncc(Br)c(Br)c1=O)c1ccccc1Cl | 0 | 0 | 0 | 0 | 0 | -
COc1ccc(C(C)=O)cc1CSC(=N)N | 99 | 0 | 0 | 0 | 0 | 0
COc1ccc(C(=O)/C=C/c2ccc(OCc3ccccc3)cc2)cc1CSCC(=O)O | 99.1 | 0 | 0 | - | 0 | 0
SMILES | ALR inh | M18AAP inhibitor | PolyA inhibitor | IDE cell inh | IDE act | CaV13 ICDI inh
COc1ccc(N2CCN(CC(O)COc3cc(C)ccc3C)CC2)cc1 (stereo unspecified) | 0 | 0 | 0 | 0 | 0 | 0
CC1CCCN(c2ccc(N)cc2C(N)=O)C1 (stereo unspecified) | 98 | 0 | 0 | 0 | 0 | 0
COc1ccc(Cl)cc1NC(=S)NNC(=O)c1cccnc1 | 88.9 | 0 | 0 | 0 | 0 | 0
COC(=O)[C@]12C[C@H](CC(=O)N3CCC(c4ccccc4)CC3)C(=O)N(Cc3ccccc3)C1=C[C@H](C1CCCC1)O[C@@H]2C | - | - | - | - | - | 0
COc1ccc(Cn2c(SCc3cc(C)ccc3C)nc3cc(OC)c(OC)cc3c2=N)cc1 | 0 | 0 | 0 | 0 | 26.6 | 0
C/C(=N\Nc1nc(C)cc(-c2ccccc2)n1)c1cccc(N)c1 | 99 | 0 | 0 | 0 | 0 | 0
CC(CNC(=O)c1ccc(C(C)(C)C)cc1)CN(C)C (stereo unspecified) | 0 | 0 | 0 | 0 | 0 | 0
Cc1c(/C=N/O)c2ccccn2c1C=O | 0 | 0 | 0 | 0 | 0 | 0
O=C(Nc1ccccc1N1CCCC1)c1ccc(Br)o1 | 98.4 | 0 | 0 | 0 | 0 | 0
CC(Sc1nnc(-c2ccccc2F)o1)C(=O)Nc1ccc(N2CCOCC2)cc1 (stereo unspecified) | - | - | - | - | 0 | 0
CCN(c1ccc(NC(=O)CSCc2c(C)noc2C)cc1)C(C)C | 99 | - | - | 0 | 0 | 0
Cc1cc2c(cc1S(=O)(=O)N1CC(C)CC(C)C1)OCC(=O)N2 (stereo unspecified) | - | 0 | 0 | 0 | 0 | 0
Cc1ccc(Nc2nc(=O)[nH]nc2C)cc1 | 0 | 0 | 0 | 0 | 0 | 0
COc1ccc(-c2ccc(C(=O)Nc3cc(OC)c(OC)c(OC)c3)c3occc23)c(C)c1 | - | - | - | - | - | 0
COc1ccc(Nc2cc(C)c3c(O)cccc3n2)cc1 | 83.7 | 0 | 0 | 0 | 0 | 0
COc1ccc(/C=C2\C(=O)ON=C2c2ccccc2)cc1 | 97.8 | 0 | 0 | 0 | 0 | 0
O=C(CN1CCN(c2ccccc2O)CC1)Nc1ccc2c(c1)OCCCO2 | 99.6 | - | - | 0 | 0 | 0
COc1ccc(/C=C/C(=O)c2ccc(C(=O)/C=C/c3ccc(OC)c(OC)c3)cc2)cc1OC | - | 0 | 0 | - | 0 | 0
Nc1cccc(C(=O)Nc2ccco2)c1 | 98 | 0 | 0 | 0 | 0 | 0
COC(=O)C1=C(C)N(Cc2ccc(Cl)cc2)C(=S)NC1c1ccc(OC)cc1 (stereo unspecified) | - | - | - | - | - | 0
Cn1nc(C(C)(C)C)cc1N1C(=O)CCC1(C)C(=O)NC1CCCC1 (stereo unspecified) | - | - | - | - | - | 0
Nc1cccc(Oc2ccc3c(c2)C(=O)N(CC2CCCO2)C3=O)c1 (stereo unspecified) | 0 | 0 | 0 | 0 | 0 | 0
Cn1c(-c2ccccc2)cnc1NCc1cccc([N+](=O)[O-])c1 | 0 | 0 | 0 | 0 | 0 | 0
CSc1nccc(-c2sc(SC)c(C#N)c2-c2ccccc2)n1 | 0 | 0 | 0 | 0 | 0 | 0
Cc1c(Cl)c([N+](=O)[O-])nn1Cc1ccc(C(=O)N/N=C\c2ccccn2)o1 | 0 | 0 | - | 0 | 0 | 0
SMILES | ALR inh | M18AAP inhibitor | PolyA inhibitor | IDE cell inh | IDE act | CaV13 ICDI inh
O=C(O)c1cc(O)c2c(c1)C(=O)c1cccc(O)c1C2=O | 0 | 28.5 | 0 | 0 | 0 | 0
COc1ccc(Nc2cc(C)nc(N3CCN(C(=O)c4ccc5c(c4)OCO5)CC3)n2)cc1 | 0 | - | 0 | 0 | 0 | 0
Cc1cc(C)c(C)c(S(=O)(=O)N2C(=S)NC(=O)C2CC(C)C)c1C (stereo unspecified) | - | 0 | 0 | 0 | 0 | 0
Oc1ccc(Cl)cc1C1=NCCNC(C(F)(F)C(F)F)=C1 | 99 | 0 | 0 | 0 | 0 | 0
CN(CCCNC(=O)C1CCCN(S(=O)(=O)c2cnc[nH]2)C1)c1ccccc1 (stereo unspecified) | 99.7 | 0 | 0 | 0 | 0 | 0
CC(=O)Nc1ccc(OCC(O)CN2CCN(c3ccc(C)c(Cl)c3)CC2)cc1 (stereo unspecified) | 98 | 0 | 0 | 0 | 0 | -
Cc1ccc(C(=O)Nc2cccc([N+](=O)[O-])c2)cc1S(=O)(=O)Nc1ccc(C(=O)O)cc1 | 82.2 | 0 | 0 | 0 | 0 | 0
Cc1cc(Br)cc2c(C(=O)NCC3CCCO3)cc(-c3ccccc3)nc12 (stereo unspecified) | 0 | 0 | 0 | 0 | 0 | 0
